# Publication PMC7862700, “An all-to-all approach to the identification of sequence-specific readers for epigenetic DNA modifications on cytosine”
# How the values were obtained:
# Experiment in all cases: DAPPL (digital affinity profiling via proximity ligation, sequencing); 10 mM Tris-HCl pH 7.5, 50 mM NaCl, 1 mM DTT, 4% glycerol, room temperature, 30 min; GST-TFs on glutathione beads, 16-mer random dsDNA library, 0.1% formaldehyde crosslink after washing; high values mean tight binding
# Conditions in all cases: protein: recombinant; tags: N-terminal GST; dsDNA, one strand shown
# [1] = biological target: T1, GABPA (Homo sapiens, UniProt Q06546 1-454)
# T1 sequence: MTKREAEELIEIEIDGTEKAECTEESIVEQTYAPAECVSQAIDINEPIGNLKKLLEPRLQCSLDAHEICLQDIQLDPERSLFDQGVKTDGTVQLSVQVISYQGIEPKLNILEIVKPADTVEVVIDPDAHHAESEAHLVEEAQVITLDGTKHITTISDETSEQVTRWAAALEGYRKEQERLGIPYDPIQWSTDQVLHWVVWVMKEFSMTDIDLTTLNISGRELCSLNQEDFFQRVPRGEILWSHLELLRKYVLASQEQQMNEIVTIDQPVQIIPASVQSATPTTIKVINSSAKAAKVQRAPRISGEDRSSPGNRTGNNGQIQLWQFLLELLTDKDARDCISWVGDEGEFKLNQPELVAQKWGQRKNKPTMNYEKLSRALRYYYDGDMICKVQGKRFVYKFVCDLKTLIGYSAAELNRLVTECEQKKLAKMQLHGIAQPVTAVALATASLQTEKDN
# Method in brief: (§1)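 A tag-only sample was pooled with DNA-barcoded human transcription factors that had been expressed in yeast as GST fusions and captured on glutathione beads. The pools were incubated for 30 min at room temperature with 200 nmole of a random double-stranded 16-mer DNA library in Tris/NaCl/DTT/glycerol buffer, then washed, crosslinked with 0.1% formaldehyde, proximity-ligated (BsaI/T4 ligase, 1 h, 37 °C), PCR-amplified and sequenced on an Illumina NextSeq500. Binding signal is each hexamer's read frequency for a factor divided by its frequency for the tag-only sample.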
# [2] = biological target: ELF1 (Homo sapiens, UniProt P32519 1-619)
# Method in brief: as §1
# [3] = biological target: SPI1 (Homo sapiens, UniProt P17947 1-270)
# Method in brief: as §1
# [4] = biological target: SPIB (Homo sapiens, UniProt Q01892 1-262)
# Method in brief: as §1
# [5] = biological target: T2, FEV (Homo sapiens, UniProt Q99581 1-238)
# T2 sequence: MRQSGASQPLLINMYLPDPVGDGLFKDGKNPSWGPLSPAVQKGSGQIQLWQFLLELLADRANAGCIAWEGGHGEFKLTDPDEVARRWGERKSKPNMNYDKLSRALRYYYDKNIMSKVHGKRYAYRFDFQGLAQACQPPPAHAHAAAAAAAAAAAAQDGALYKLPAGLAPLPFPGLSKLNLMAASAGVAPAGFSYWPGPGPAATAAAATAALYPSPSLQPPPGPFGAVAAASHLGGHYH
# Method in brief: as §1
# [6] = biological target: ELF4 (Homo sapiens, UniProt Q99607 1-663)
# Method in brief: as §1
# [7] = biological target: T3, ELK4 (Homo sapiens, UniProt P28324-2 1-405)
# T3 sequence: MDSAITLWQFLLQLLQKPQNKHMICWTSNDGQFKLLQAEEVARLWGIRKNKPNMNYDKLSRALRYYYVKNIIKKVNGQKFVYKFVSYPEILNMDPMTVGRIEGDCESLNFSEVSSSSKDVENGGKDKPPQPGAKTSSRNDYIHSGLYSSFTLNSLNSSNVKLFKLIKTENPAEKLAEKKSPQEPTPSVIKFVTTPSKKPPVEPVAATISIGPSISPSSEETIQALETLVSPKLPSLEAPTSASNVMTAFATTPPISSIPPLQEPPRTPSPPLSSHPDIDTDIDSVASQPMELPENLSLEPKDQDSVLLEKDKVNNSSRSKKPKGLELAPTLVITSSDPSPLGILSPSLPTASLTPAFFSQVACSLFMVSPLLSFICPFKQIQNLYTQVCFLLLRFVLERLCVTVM
# Method in brief: as §1
# [8] = biological target: T4, ETV2 (Homo sapiens, UniProt O00321 1-342)
# T4 sequence: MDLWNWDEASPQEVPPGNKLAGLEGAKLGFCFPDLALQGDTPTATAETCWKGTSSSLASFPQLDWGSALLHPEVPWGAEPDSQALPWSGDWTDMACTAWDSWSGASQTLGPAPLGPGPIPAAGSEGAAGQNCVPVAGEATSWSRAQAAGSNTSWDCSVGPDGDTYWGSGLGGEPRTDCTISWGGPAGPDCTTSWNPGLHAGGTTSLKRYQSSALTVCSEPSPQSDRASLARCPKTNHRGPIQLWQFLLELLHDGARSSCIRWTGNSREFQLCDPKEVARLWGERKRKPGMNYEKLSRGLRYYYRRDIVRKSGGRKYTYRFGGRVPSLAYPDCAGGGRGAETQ
# Method in brief: as §1
# [9] = biological target: T5, ELF3 (Homo sapiens, UniProt P78545 1-371)
# T5 sequence: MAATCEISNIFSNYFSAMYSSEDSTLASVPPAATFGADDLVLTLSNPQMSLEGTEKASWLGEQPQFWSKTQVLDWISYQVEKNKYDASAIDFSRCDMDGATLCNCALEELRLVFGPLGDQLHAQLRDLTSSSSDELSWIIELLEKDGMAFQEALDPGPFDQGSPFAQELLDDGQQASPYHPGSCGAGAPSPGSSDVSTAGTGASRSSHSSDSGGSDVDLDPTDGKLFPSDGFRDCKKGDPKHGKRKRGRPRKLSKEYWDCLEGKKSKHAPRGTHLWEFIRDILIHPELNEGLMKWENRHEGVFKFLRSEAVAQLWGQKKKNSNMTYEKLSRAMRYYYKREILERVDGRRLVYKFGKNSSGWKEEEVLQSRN
# Method in brief: as §1
# [10] = biological target: T6, ERF (Homo sapiens, UniProt P50548 1-548)
# T6 sequence: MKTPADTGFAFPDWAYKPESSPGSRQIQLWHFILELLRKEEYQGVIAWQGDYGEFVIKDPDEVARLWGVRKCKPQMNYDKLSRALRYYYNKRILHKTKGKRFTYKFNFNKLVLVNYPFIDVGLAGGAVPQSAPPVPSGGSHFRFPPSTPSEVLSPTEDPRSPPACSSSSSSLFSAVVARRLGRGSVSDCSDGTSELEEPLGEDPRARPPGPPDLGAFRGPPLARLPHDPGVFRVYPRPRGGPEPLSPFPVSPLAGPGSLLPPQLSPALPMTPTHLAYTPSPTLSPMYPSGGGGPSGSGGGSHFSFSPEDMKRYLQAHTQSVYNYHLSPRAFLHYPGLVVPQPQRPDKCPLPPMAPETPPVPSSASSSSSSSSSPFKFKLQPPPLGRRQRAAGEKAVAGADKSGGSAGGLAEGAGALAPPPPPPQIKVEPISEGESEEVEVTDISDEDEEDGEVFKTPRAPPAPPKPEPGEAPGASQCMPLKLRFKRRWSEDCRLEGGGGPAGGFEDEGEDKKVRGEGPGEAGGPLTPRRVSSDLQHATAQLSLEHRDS
# Method in brief: as §1
# [11] = biological target: T7, ETV3L (Homo sapiens, UniProt Q6ZN32 1-361)
# T7 sequence: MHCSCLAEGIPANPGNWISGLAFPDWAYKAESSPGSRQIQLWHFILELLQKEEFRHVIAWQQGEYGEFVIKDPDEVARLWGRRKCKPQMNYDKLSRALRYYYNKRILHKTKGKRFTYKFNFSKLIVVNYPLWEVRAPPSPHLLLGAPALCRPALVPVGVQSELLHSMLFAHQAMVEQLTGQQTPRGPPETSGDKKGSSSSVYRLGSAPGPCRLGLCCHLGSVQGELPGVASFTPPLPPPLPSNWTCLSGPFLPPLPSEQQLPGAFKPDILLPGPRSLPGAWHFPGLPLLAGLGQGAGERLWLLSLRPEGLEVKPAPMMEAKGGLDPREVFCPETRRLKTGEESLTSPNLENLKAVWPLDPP
# Method in brief: as §1
# [12] = biological target: T8, SPDEF (Homo sapiens, UniProt O95238 1-335)
# T8 sequence: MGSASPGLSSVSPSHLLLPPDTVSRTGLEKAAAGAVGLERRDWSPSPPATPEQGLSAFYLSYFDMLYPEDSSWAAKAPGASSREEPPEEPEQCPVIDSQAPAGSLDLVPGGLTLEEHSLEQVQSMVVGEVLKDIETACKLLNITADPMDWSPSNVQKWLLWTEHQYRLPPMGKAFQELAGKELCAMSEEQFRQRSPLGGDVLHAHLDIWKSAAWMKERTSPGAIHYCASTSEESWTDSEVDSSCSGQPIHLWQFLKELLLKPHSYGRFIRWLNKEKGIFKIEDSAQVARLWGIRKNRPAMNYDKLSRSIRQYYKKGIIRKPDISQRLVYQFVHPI
# Method in brief: as §1
# [13] = biological target: T9, ETV7 (Homo sapiens, UniProt Q9Y603 1-341)
# T9 sequence: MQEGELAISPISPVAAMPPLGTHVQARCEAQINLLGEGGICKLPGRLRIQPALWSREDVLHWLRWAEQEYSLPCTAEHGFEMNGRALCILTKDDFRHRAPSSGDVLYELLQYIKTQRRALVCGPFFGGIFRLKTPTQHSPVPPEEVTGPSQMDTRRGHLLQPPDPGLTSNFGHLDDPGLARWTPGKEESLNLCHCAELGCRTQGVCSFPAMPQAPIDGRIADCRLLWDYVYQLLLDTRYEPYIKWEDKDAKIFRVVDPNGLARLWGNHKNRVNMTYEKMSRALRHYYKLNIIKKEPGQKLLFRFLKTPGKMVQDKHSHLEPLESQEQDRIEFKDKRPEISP
# Method in brief: as §1
# [14] = biological target: T10, ELF5 (Homo sapiens, UniProt Q9UKW6-2 1-255)
# T10 sequence: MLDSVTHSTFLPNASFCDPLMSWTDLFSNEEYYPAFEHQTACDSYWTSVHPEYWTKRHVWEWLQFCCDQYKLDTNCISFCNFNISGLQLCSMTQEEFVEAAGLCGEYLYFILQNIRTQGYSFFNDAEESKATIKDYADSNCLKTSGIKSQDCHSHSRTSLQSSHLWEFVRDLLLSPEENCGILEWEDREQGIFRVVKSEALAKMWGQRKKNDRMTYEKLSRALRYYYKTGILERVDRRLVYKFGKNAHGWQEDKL
# Method in brief: as §1
# [15] = biological target: T11, ETV3 (Homo sapiens, UniProt P41162-2 1-143)
# T11 sequence: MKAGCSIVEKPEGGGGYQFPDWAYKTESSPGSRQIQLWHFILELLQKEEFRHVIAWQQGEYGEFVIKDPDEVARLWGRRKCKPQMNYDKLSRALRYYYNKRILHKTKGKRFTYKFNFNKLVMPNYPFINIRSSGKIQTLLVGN
# Method in brief: as §1
# ELF4, sequence (Q99607 whole entry): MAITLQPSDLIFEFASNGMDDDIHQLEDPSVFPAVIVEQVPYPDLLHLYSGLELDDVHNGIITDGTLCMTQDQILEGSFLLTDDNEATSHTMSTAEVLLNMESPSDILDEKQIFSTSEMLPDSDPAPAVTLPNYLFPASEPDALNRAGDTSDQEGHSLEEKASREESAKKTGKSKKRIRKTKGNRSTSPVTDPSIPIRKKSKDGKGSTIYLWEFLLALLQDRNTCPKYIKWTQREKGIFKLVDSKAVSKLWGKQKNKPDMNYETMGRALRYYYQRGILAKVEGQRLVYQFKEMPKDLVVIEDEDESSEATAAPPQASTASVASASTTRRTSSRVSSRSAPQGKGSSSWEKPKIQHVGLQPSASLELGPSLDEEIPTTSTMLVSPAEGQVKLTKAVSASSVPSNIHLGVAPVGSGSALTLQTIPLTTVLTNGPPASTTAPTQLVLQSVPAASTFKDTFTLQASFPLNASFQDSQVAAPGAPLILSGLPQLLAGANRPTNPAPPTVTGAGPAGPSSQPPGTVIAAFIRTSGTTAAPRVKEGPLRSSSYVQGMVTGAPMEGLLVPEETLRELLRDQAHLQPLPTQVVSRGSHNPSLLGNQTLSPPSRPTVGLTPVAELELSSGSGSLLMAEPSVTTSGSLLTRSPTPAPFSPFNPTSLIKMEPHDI
# SPIB, sequence (Q01892 whole entry): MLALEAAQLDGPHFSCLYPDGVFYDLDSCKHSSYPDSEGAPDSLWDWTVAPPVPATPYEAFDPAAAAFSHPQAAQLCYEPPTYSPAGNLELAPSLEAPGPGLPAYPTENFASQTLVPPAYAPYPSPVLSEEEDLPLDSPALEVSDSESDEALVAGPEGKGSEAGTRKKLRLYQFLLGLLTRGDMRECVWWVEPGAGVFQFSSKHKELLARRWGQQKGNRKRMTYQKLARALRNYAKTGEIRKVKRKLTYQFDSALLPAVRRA
# ELF1, sequence (P32519 whole entry): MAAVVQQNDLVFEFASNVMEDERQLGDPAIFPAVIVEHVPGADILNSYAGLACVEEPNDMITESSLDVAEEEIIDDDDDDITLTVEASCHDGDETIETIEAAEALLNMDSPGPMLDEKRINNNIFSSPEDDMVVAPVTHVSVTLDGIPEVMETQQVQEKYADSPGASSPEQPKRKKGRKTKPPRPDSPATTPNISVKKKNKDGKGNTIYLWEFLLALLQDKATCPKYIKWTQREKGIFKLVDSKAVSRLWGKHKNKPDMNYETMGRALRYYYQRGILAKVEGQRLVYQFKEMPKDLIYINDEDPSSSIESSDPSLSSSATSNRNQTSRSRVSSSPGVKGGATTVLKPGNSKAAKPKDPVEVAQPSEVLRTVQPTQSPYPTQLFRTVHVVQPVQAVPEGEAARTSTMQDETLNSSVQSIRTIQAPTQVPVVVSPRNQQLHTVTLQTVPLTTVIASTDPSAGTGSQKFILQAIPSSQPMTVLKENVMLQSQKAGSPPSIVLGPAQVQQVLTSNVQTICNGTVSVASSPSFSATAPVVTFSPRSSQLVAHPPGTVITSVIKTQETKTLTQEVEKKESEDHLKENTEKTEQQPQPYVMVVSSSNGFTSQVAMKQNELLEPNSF
sequence,measurement,setting,value
TCGCGG,binding signal,[1],"1.07 fold enrichment (6-mer frequency, TF over GST control)"
same,binding signal,[2],"1.02 fold enrichment (6-mer frequency, TF over GST control)"
same,binding signal,[3],"1 fold enrichment (6-mer frequency, TF over GST control)"
same,binding signal,[4],"1.02 fold enrichment (6-mer frequency, TF over GST control)"
same,binding signal,[5],"1.02 fold enrichment (6-mer frequency, TF over GST control)"
same,binding signal,[6],"1.03 fold enrichment (6-mer frequency, TF over GST control)"
same,binding signal,[7],"1.05 fold enrichment (6-mer frequency, TF over GST control)"
same,binding signal,[8],"1.11 fold enrichment (6-mer frequency, TF over GST control)"
same,binding signal,[9],"1.03 fold enrichment (6-mer frequency, TF over GST control)"
same,binding signal,[10],"1.09 fold enrichment (6-mer frequency, TF over GST control)"
same,binding signal,[11],"1.04 fold enrichment (6-mer frequency, TF over GST control)"
same,binding signal,[12],"1.01 fold enrichment (6-mer frequency, TF over GST control)"
same,binding signal,[13],"1.02 fold enrichment (6-mer frequency, TF over GST control)"
same,binding signal,[14],"1 fold enrichment (6-mer frequency, TF over GST control)"
same,binding signal,[15],"1.04 fold enrichment (6-mer frequency, TF over GST control)"
GCAGCA,binding signal,[2],"1.03 fold enrichment (6-mer frequency, TF over GST control)"
same,binding signal,[4],"1.02 fold enrichment (6-mer frequency, TF over GST control)"
same,binding signal,[6],"1.01 fold enrichment (6-mer frequency, TF over GST control)"
same,binding signal,[8],"1.01 fold enrichment (6-mer frequency, TF over GST control)"
AGGTAC,binding signal,[6],"1.01 fold enrichment (6-mer frequency, TF over GST control)"
